# Test results: PubChem BioAssay (NCATS)
# Where “and” joins values, the source holds several entries; their conditions need not be identical. Equal entries are not always repeated. Records with an inconclusive call do not appear. Calls of active or inactive are those of the source. Unless noted, calls come from the whole dose curve; as a rule, active = well fitted curve in the direction sought with a large enough effect; inconclusive = small, poorly fitted or top-dose-only effect, or another doubt; inactive = no such curve, though single readings can be large; an effect the other way counts as inactive or inconclusive.
# Legend:
# [1] = qHTS assay for measurement of the activity of small molecule inhibitors on Zika virus induced Caspase-3 activity in human iPSC derived neural progenitor cells (hNPCs) (AID 1224857); note: nearly all actives have a fitted effect of over 65% in size; note: potency is the fitted concentration of half-maximal effect
# Method in brief: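 hNPCs seeded 350 cells/well, cultured 16–20 h; compounds added 1 h before ZIKV (2 FFU/cell), 37 C 6 h. Caspase-Glo 3/7 luminescence after 30 min RT; % inhibition from induction scaled to uninfected (0%) and infected (100%) wells.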
# [2] = qHTS assay for cell viability of the p53RE-bla HCT-116 cell line (AID 743292); note: nearly all actives have a fitted effect of over 55% in size; note: potency is the fitted concentration of half-maximal effect
# Method in brief: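 Viability of compound-treated p53RE-bla HCT-116 cells is taken from ATP-dependent luciferase luminescence. Treatment lasts 16 h at 37 C after a 5 h settling period; detection follows 30 min at room temperature.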
# [3] = qHTS profiling of the MIPE4 collection as inhibitors of Plasmodium falciparum (3D7) proliferation (AID 743344; call rule not given here;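 note: scaled between DMSO vehicle wells and 0.29 µM artemisinin as full inhibition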); conditions: P. falciparum 3D7 in erythrocytes, SYBR Green DNA fluorescence, 72 h; at 28.5 µM (top of the series)
# Method in brief: (§1)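 Parasite DNA was quantified by SYBR Green I fluorescence (ex 485, em 535 nm) after overnight lysis in saponin/Triton buffer at room temperature. Cultures at 0.3% parasitemia and 2.5% hematocrit were first exposed to compound for 72 h at 37 C; signals were normalised to artemisinin (0.29 uM) and vehicle wells.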
# [4] = qHTS profiling of the MIPE4 collection as inhibitors of Plasmodium falciparum (DD2) proliferation (AID 743345; call rule not given here); conditions: P. falciparum Dd2 in erythrocytes, SYBR Green DNA, 72 h; at 28.5 µM (top of the series)
# Method in brief: as §1
# [5] = qHTS profiling of the MIPE4 collection as inhibitors of Plasmodium falciparum (DD2) proliferation (Rep 2) (AID 743346; call rule not given here); conditions: P. falciparum Dd2 in erythrocytes, SYBR Green DNA, 72 h; at 28.5 µM (top of the series)
# Method in brief: as §1
# [6] = qHTS profiling of the MIPE4 collection as inhibitors of Plasmodium falciparum (HB3) proliferation (AID 743347; call rule not given here;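 note: plate controls were DMSO vehicle wells for no effect and artemisinin wells for full effect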); conditions: P. falciparum HB3 in erythrocytes, SYBR Green DNA, 72 h; at 28.5 µM (top of the series)
# Method in brief: as §1
# [7] = qHTS assay for cell viability of HEK293 cells (AID 743288); conditions: ATP luminescence (CellTiter-Glo), 18 h; max response: stronger effect = lower value; note: nearly all actives have a fitted effect of over 50% in size; note: potency is the fitted concentration of half-maximal effect; for max response: % is set by controls: 0 for no effect and ±100 for the full control effect
# Method in brief: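 After 18 h compound exposure at 37 C, parental HEK293 cells (2,000/well) are lysed with CellTiter-Glo and luminescence is read following 30 min at room temperature.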
# [8] = qHTS profiling for inhibitors of Plasmodium falciparum (3D7) proliferation (AID 743322; call rule not given here;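 note: infected erythrocytes exposed to compound for 72 h before lysis; 100% = DMSO vehicle wells and 0% = 0.29 µM artemisinin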); conditions: P. falciparum 3D7 proliferation; at 28.7 µM (top of the series) unless noted
# Method in brief: as §1
# [9] = qHTS profiling for inhibitors of Plasmodium falciparum (DD2) proliferation (AID 743323; call rule not given here); conditions: lower = more inhibition; at 28.7 µM (top of the series) unless noted
# Method in brief: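 1536-well qHTS; infected RBCs 0.3% parasitemia/2.5% Hct final; cpd 72 h 37 C 5% CO2; lysis buffer + SYBR Green I, o/n RT dark; FI 485/535; norm. to 0.29 uM artemisinin and DMSO, plate-stack corrected.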
# [10] = qHTS profiling for inhibitors of Plasmodium falciparum (HB3) proliferation (AID 743324); conditions: Plasmodium falciparum HB3 blood-stage proliferation; at 28.7 µM (top of the series) unless noted;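 note: 100% = DMSO vehicle wells and 0% = artemisinin-treated control wells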
# Method in brief: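 SYBR Green fluorescence (485 ex/535 em) of lysed cultures, incubated overnight at room temperature in the dark, quantifies parasite DNA. Infected erythrocytes at 0.3% parasitemia and 2.5% hematocrit were exposed 72 h; values normalized to DMSO and 0.29 uM artemisinin controls.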
structure (smiles),measurement,setting,value
N[C@H](CCCP(=O)(O)O)C(=O)O,Potency,[1],inactive
c1cnc2c(c1)ccc1cccnc12,Potency,[2],inactive
same,Potency,[1],inactive
Cc1cc2c(cc1Cl)N(C(=O)Nc1ccc(Oc3cccnc3C)nc1)CC2,Potency,[1],inactive
CC(C(=O)O)c1ccc(C(=O)c2cccs2)cc1 (stereo unspecified),Potency,[1],22.4 µM (active)
COC(=O)C1=C(C)NC(C)=C(C(=O)OCC(C)C)C1c1ccccc1[N+](=O)[O-] (stereo unspecified),"parasite growth, % of DMSO control",[3],5.69%
same,"parasite growth remaining, % of DMSO control (lower = more inhibition)",[4],15%
same,"parasite growth, % of control (lower = inhibition)",[5],8.98%
same,"growth, % of control",[6],9.44%
Nc1ccc(O)c([N+](=O)[O-])c1,max response,[7],-18.2% (inactive) and -13.9% (inactive)
same,Potency,[2],inactive
O=C(O)c1cc(O)c(O)c(O)c1,max response,[7],-7.89% (inactive)
same,Potency,[2],inactive
C=CC(C)=C[C@@]1(C)SC(=O)C(C)=C1O,remaining parasite growth % (stronger effect = lower value),[8],98%
same,"activity, percent of control",[9],98.3%
same,"remaining proliferation (% of control), lower = more inhibition",[10],92.5%
same,"parasite growth, % of DMSO control",[3],98.9%
same,"parasite growth remaining, % of DMSO control (lower = more inhibition)",[4],108%
same,"parasite growth, % of control (lower = inhibition)",[5],151%
same,"growth, % of control",[6],77.3%
Nc1ccc(O)c(C(=O)O)c1,max response,[7],-0.669% (inactive) and -7.83% (inactive)
same,Potency,[2],inactive
CN(C)c1ccc(C(=C2C=CC(=[N+](C)C)C=C2)c2ccccc2)cc1,Potency,[7],3.55 µM (active)
same,Potency,[2],3.98 µM (active)
COc1cc(CNC(=O)CCCC/C=C/C(C)C)ccc1O,max response,[7],-3.17% (inactive) and -17.3% (inactive)
same,Potency,[2],inactive
CC[C@@H](C)[C@H]1O[C@]2(CC[C@H]1C)C[C@@H]1C[C@@H](CC=C(C)[C@@H](O[C@H]3C[C@H](OC)[C@@H](O[C@H]4C[C@H](OC)[C@@H](O)[C@H](C)O4)[C@H](C)O3)[C@@H](C)C=CC=C3CO[C@@H]4[C@H](O)C(C)=C[C@@H](C(=O)O1)[C@]34O)O2,remaining parasite growth % (stronger effect = lower value),[8],-0.904%
same,"activity, percent of control",[9],-0.0225%
same,"remaining proliferation (% of control), lower = more inhibition",[10],-0.425%
same,"parasite growth, % of DMSO control",[3],35.5%
same,"parasite growth remaining, % of DMSO control (lower = more inhibition)",[4],6.32%
same,"parasite growth, % of control (lower = inhibition)",[5],38.4%
same,"growth, % of control",[6],12.5%
O=C(Nc1cccc(C(=O)Nc2ccc(S(=O)(=O)O)c3cc(S(=O)(=O)O)cc(S(=O)(=O)O)c23)c1)Nc1cccc(C(=O)Nc2ccc(S(=O)(=O)O)c3cc(S(=O)(=O)O)cc(S(=O)(=O)O)c23)c1,"parasite growth, % of DMSO control",[3],84.7%
same,"parasite growth remaining, % of DMSO control (lower = more inhibition)",[4],91.3%
same,"parasite growth, % of control (lower = inhibition)",[5],111%
same,"growth, % of control",[6],83.4%
CC(C)OC(=O)c1cc(C(=O)OC(C)C)cc([N+](=O)[O-])c1,max response,[7],-14.7% (inactive)
same,Potency,[2],inactive
CCCCCCCCCCCCCCCC(=O)OC(C)C,max response,[7],-7.13% (inactive)
same,Potency,[2],inactive
CN(C)c1ccc(N=NS(=O)(=O)O)cc1,max response,[7],-6.45% (inactive) and -13.1% (inactive)
same,Potency,[2],inactive
C=CCCCCCCCCC(=O)O,max response,[7],-1.32% (inactive)
same,Potency,[2],inactive
N=C1N=C(N)c2cc3ccccc3cc21,Potency,[7],44.7 µM (active)
same,Potency,[2],50.1 µM (active)
O=C(Nc1ccccc1)c1cc([N+](=O)[O-])ccc1Cl,max response,[7],-11.7% (inactive)
same,Potency,[2],inactive
O=C(OCc1ccccc1)c1ccccc1,max response,[7],-7.64% (inactive)
same,Potency,[2],inactive
CN(C)CCC(c1ccc(Cl)cc1)c1ccccn1 (stereo unspecified),max response,[7],-8.98% (inactive)
same,Potency,[2],inactive
same,"parasite growth, % of DMSO control",[3],105%
same,"parasite growth remaining, % of DMSO control (lower = more inhibition)",[4],70.9%
same,"parasite growth, % of control (lower = inhibition)",[5],38.1%
same,"growth, % of control",[6],78.9%
O=C(O)[C@H](O)[C@@H](O)[C@H](O)[C@H](O)CO,max response,[7],-14.1% (inactive)
same,Potency,[2],inactive
Nc1cc(-c2ccncc2)c[nH]c1=O,max response,[7],-3.39% (inactive)
same,Potency,[2],inactive
C[N+](C)(CCCCCC[N+](C)(C)CCCN1C(=O)c2cccc3cccc(c23)C1=O)CCCN1C(=O)c2cccc3cccc(c23)C1=O,"parasite growth, % of DMSO control",[3],5.01%
same,"parasite growth remaining, % of DMSO control (lower = more inhibition)",[4],5.17%
same,"parasite growth, % of control (lower = inhibition)",[5],6.76%
same,"growth, % of control",[6],4.26%
C=C[C@@H]1CN2CC[C@@H]1C[C@H]2[C@H](O)c1ccnc2ccc(OC)cc12,remaining parasite growth % (stronger effect = lower value),[8],0.99%
same,"activity, percent of control",[9],1.73%
same,"remaining proliferation (% of control), lower = more inhibition",[10],1.02%
same,"parasite growth, % of DMSO control",[3],6.67%
same,"parasite growth remaining, % of DMSO control (lower = more inhibition)",[4],9.34%
same,"parasite growth, % of control (lower = inhibition)",[5],20.6%
same,"growth, % of control",[6],5.53%
CN1CCC[C@H]1c1cccnc1,max response,[7],-10.2% (inactive) and -14.6% (inactive)
same,Potency,[2],inactive
Nc1ccc([N+](=O)[O-])cc1O,max response,[7],3.96% (inactive) and 2.89% (inactive)
same,Potency,[2],inactive
